Here are results for 8 molecules from PubChem BioAssay (NCI).

The panel holds about 83,000 compounds, 20% with a hit somewhere; the sample as a whole holds those more often.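 Single-concentration screen, 48 h exposure, 96-well plates. Endpoint: percent growth. Below 10 = active.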 A number with no mark means an inactive call. Activity calls are given as the source filed them.

Test systems include HCT-15 colon; HT29 colon; SNB-75 CNS; SNB-19 CNS; U251 CNS; PC-3 prostate; SK-MEL-5 melanoma; UACC-62 melanoma; LOX IMVI melanoma; SK-MEL-28 melanoma; SK-MEL-2 melanoma; EKVX NSCLC; SN12C renal; UO-31 renal; TK-10 renal; ACHN renal; CAKI-1 renal; A498 renal; CCRF-CEM leukemia; MOLT-4 leukemia.
What all share (test): NCI-60 one-dose screen, 48 h (100 = growth as untreated, 0 = no growth, -100 = all killed)
What all share (details): 10 µM unless noted

Turning to `CN1CCN(Cc2ccc(NC(=O)c3cncc(C#Cc4cnc5ccc(N6CCOCC6)nn45)c3)cc2C(F)(F)F)CC1`, the growth in the assay on HCT-15 colon is -53.9% (active); with HT29 colon it was -71.2% (active); in the assay with SNB-75 CNS, -46.3% (active); in the assay with SNB-19 CNS, -20.3% (active); in the assay on U251 CNS it was -92.8% (active); with PC-3 prostate it was -7.08% (active). Besides, the growth in the assay with SK-MEL-5 melanoma was -95.9% (active); in the assay with UACC-62 melanoma it was -62.2% (active); in the assay on LOX IMVI melanoma, -93.8% (active); in the assay with SK-MEL-28 melanoma, -76.4% (active); in the assay on SK-MEL-2 melanoma, -88.3% (active); with EKVX NSCLC it was -47.5% (active). The growth was -22.1% (active) in the assay with SN12C renal; -81.2% (active) in the assay with UO-31 renal; -64.3% (active) in the assay on TK-10 renal; -97.8% (active) in the assay with ACHN renal; -50.3% (active) with CAKI-1 renal; -94.3% (active) in the assay on A498 renal. Moreover, the growth in the assay with CCRF-CEM leukemia is -2.39% (active); in the assay with MOLT-4 leukemia it was 0.376% (active).
For the molecule `CC(=O)OC[C@]12CC[C@@H](C(=O)/C=C/c3cccnc3)[C@@H]1[C@H]1CC[C@@H]3[C@@]4(C)CC[C@H](OC(C)=O)C(C)(C)[C@@H]4CC[C@@]3(C)[C@]1(C)CC2`, the growth in the assay on HCT-15 colon was -53% (active); with HT29 colon, 6.53% (active); with SNB-75 CNS, 54.3%; in the assay with SNB-19 CNS, 46.6%; in the assay on U251 CNS, 23.4%; in the assay on PC-3 prostate, 19.9%. Moreover, the growth was -96.2% (active) in the assay on SK-MEL-5 melanoma; -4.76% (active) in the assay with UACC-62 melanoma; -84% (active) in the assay with LOX IMVI melanoma; -56.4% (active) in the assay on SK-MEL-28 melanoma; -35.9% (active) in the assay with SK-MEL-2 melanoma; 21.8% in the assay with EKVX NSCLC. The growth in the assay with SN12C renal was 19%; in the assay on UO-31 renal it was 12.1%; in the assay with TK-10 renal, 38.5%; with ACHN renal, -55.5% (active); with CAKI-1 renal it was 12.2%; with A498 renal, -47.7% (active). For the same molecule, the growth with CCRF-CEM leukemia is 2.41% (active); with MOLT-4 leukemia, -5.14% (active).
For `C/C(=N\NC(=O)Nc1ccccc1)c1nnn(-c2ccc([N+](=O)[O-])cc2)c1C`, the growth in the assay on HCT-15 colon is 105%; in the assay with HT29 colon it was 116%; in the assay on SNB-75 CNS, 100%; in the assay on SNB-19 CNS it was 100%; with U251 CNS, 102%; in the assay on PC-3 prostate it was 99.7%. Also, the growth with SK-MEL-5 melanoma is 99.6%; with UACC-62 melanoma, 99.6%; in the assay on LOX IMVI melanoma, 102%; with SK-MEL-28 melanoma, 106%; in the assay with SK-MEL-2 melanoma, 104%; in the assay on EKVX NSCLC, 103%. For the same molecule, the growth in the assay on SN12C renal was 110%; in the assay with UO-31 renal, 72.4%; in the assay with TK-10 renal, 99.7%; with ACHN renal, 104%; in the assay on CAKI-1 renal, 94.4%; in the assay on A498 renal, 105%. For the same molecule, the figures for the growth in the assay on CCRF-CEM leukemia and in the assay on MOLT-4 leukemia were 105% and 103%, respectively.
Take `O=C(/C=C/c1cccc(F)c1)c1cccc(OCCCCOc2cccc(C(=O)/C=C/c3cccc(F)c3)c2)c1`: the growth was 97.6% in the assay on HCT-15 colon; 106% in the assay with HT29 colon; 102% in the assay on SNB-75 CNS; 94% in the assay with SNB-19 CNS; 105% in the assay on U251 CNS; 97.6% with PC-3 prostate. The growth is 98.6% in the assay on SK-MEL-5 melanoma; 94.8% with UACC-62 melanoma; 95.2% with LOX IMVI melanoma; 105% with SK-MEL-28 melanoma; 101% with SK-MEL-2 melanoma; 99% in the assay with EKVX NSCLC. Moreover, the growth in the assay with SN12C renal was 95.2%; in the assay on UO-31 renal, 96%; in the assay with TK-10 renal, 100%; in the assay with ACHN renal, 100%; in the assay with CAKI-1 renal, 99.1%; in the assay with A498 renal, 110%. Also, the growth in the assay on CCRF-CEM leukemia is 102%; in the assay with MOLT-4 leukemia it was 95%.
As to `Cc1ccc(OCc2occc2C(=O)N2CCOCC2)cc1`, the growth in the assay with HCT-15 colon is 100%; with HT29 colon, 108%; with SNB-75 CNS it was 81.8%; in the assay with SNB-19 CNS, 99.8%; with U251 CNS it was 103%; in the assay with PC-3 prostate it was 107%. Also, the growth in the assay on SK-MEL-5 melanoma is 100%; in the assay on UACC-62 melanoma, 97.9%; in the assay on LOX IMVI melanoma it was 108%; in the assay with SK-MEL-28 melanoma, 110%; with SK-MEL-2 melanoma, 107%; in the assay with EKVX NSCLC, 96.5%. The growth is 103% in the assay on SN12C renal; 90.9% with UO-31 renal; 97.3% in the assay with TK-10 renal; 111% in the assay with ACHN renal; 93.7% in the assay on CAKI-1 renal; 98.1% in the assay on A498 renal. In addition, the results for the growth in the assay on CCRF-CEM leukemia and with MOLT-4 leukemia were 94.5% and 109%, respectively.
Regarding `CC1(C)CC[C@]23CC[C@]4(C)[C@H](CC[C@@H]5[C@@]6(C)CC[C@H](N)C(C)(C)[C@@H]6CC[C@]54C)[C@H]2[C@H]1OC3`, the growth was -52.2% (active) with HCT-15 colon; 20.2% with HT29 colon; 99.5% with SNB-75 CNS; 47.3% in the assay with SNB-19 CNS; -47.9% (active) with U251 CNS; 69.6% in the assay on PC-3 prostate. Further, the growth is 87.7% with SK-MEL-5 melanoma; 94.6% with UACC-62 melanoma; -74.2% (active) in the assay on LOX IMVI melanoma; 103% in the assay on SK-MEL-28 melanoma; 108% with SK-MEL-2 melanoma; 63.1% in the assay with EKVX NSCLC. The growth in the assay on SN12C renal was 79.1%; with UO-31 renal, 82.7%; with TK-10 renal, 135%; in the assay with ACHN renal, 36.5%; in the assay on CAKI-1 renal, 1.94% (active); with A498 renal, 108%. For the same molecule, the growth with CCRF-CEM leukemia is -5.4% (active); in the assay with MOLT-4 leukemia, -13.3% (active).
For `NC1CC2(CCN(c3cnc(C(=O)Nc4cc(F)cc5cccnc45)cn3)CC2)C1`, the growth is 3.7% (active) in the assay on HCT-15 colon; 5.06% (active) in the assay with HT29 colon; 74.2% with SNB-75 CNS; 83.1% in the assay with SNB-19 CNS; 57.1% with U251 CNS; 76.6% with PC-3 prostate. The growth in the assay on SK-MEL-5 melanoma is 95.3%; with UACC-62 melanoma, 95.4%; with LOX IMVI melanoma, -17% (active); in the assay on SK-MEL-28 melanoma, 93.3%; in the assay with SK-MEL-2 melanoma, 101%; in the assay on EKVX NSCLC it was 81.9%. Besides, the growth was 72.5% in the assay with SN12C renal; 76.1% with UO-31 renal; 88% in the assay with TK-10 renal; 79% in the assay on ACHN renal; 79.3% in the assay with CAKI-1 renal; 74.3% in the assay with A498 renal. The growth was 34.7% with CCRF-CEM leukemia and 40.8% in the assay on MOLT-4 leukemia.
On to `O=C(CCCCCCN1CC(=O)N2[C@@H](c3cccs3)c3[nH]c4ccccc4c3C[C@H]2C1=O)NO`, for which the growth in the assay with HCT-15 colon was 96.1%; in the assay with HT29 colon, 78.9%; in the assay on SNB-75 CNS, 73%; in the assay on SNB-19 CNS, 78.1%; in the assay with U251 CNS, 76.5%; in the assay on PC-3 prostate, 86.2%. The growth was 74.8% with SK-MEL-5 melanoma; 5.39% (active) with UACC-62 melanoma; 68.4% in the assay with LOX IMVI melanoma; 70.2% with SK-MEL-28 melanoma; 77.8% in the assay with SK-MEL-2 melanoma; 92.2% with EKVX NSCLC. The growth is 93.8% in the assay with SN12C renal; 82.7% in the assay with UO-31 renal; 85.5% in the assay on TK-10 renal; 96.7% with ACHN renal; 88.5% with CAKI-1 renal; 87.3% in the assay on A498 renal. Besides, the growth with CCRF-CEM leukemia is 24.2%; in the assay on MOLT-4 leukemia it was 19.3%.
